Compounds with a hit are over-represented: about 12% of the library has one in this group of screens.
G9a inh – blocks human histone lysine methyltransferase G9a | Q96KQ7 | G9a H3K9 monomethylation, AlphaScreen, 2 h | Potency, µM (series often up to 102 µM), actives largely listed as inhibitors | 350,000 compounds, 8.8% hits; also: nearly all actives have a fitted effect of over 75% in size
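AlphaScreen detection with an anti-monomethyl H3K9 antibody quantified product after a 2 h room-temperature reaction containing 500 nM biotinylated H3K9 peptide, 20 µM SAM and 20 nM enzyme, which had been preincubated 15 min with compound.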
HP1b chromo inh – inhibitors of HP1-beta chromodomain binding to methylated histone tails; AID 540317; 390,000 compounds, 0.56% hits; AlphaScreen HP1-beta / biotin-H3K9me3 peptide binding; P83916; Potency, µM (highest dose often 114 µM), most hits filed as inhibitors; also: nearly all actives have a fitted effect of over 70% in size
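HP1-beta protein (50 nM final) preincubated 30 min at room temperature with biotinylated H3(1-18)K9me3 peptide (50 nM) in PBS pH 7.4, 0.01% Tween-20, then compound added for 30 min. AlphaScreen streptavidin donor/nickel chelate acceptor beads (10 ug/mL final), 30 min dark, luminescence read.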
Sfp inh – blocks B. subtilis Sfp PPTase activity. Q9F4F7. Biochemical Sfp PPTase activity, qHTS. Potency, µM, usual class: inhibitors. 310,000 compounds, 3.5% hits;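 also: the enzyme is Sfp with the accession as filed and its product quenches rhodamine fluorescence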
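Fluorescence-quenching assay: 15 nM Sfp-PPTase preincubated 15 min at room temperature with compound, then 5 uM rhodamine-CoA and 12.5 uM BHQ-2-labelled YbbR peptide added. Fluorescence (ex 525/em 598 nm) read at start and after 30 min; difference gives rate.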
L3MBTL1 block – inhibitors of human L3MBTL1. AlphaScreen L3MBTL1–H3K9me1 peptide binding. Potency, µM (series often up to 57.1 µM), usual class: inhibitors. 230,000 compounds, 0.66% hits. Q9Y468; also: nearly all actives have a fitted effect of over 60% in size
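L3MBTL1 (50 nM) pre-complexed 30 min with biotinylated H3(1-15)K9me1 peptide (75 nM), then compounds added for 30 min at room temperature; AlphaScreen streptavidin donor/nickel chelate acceptor beads (10 ug/mL final) read after 30 min dark incubation.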
BAZ2B inh – blocks human BAZ2B. Q9UIF8. AlphaScreen BAZ2B-H3K14Ac peptide displacement. Potency, µM (titrated, usually from 114 µM), actives largely listed as inhibitors. 360,000 compounds, 4.4% hits; also: nearly all actives have a fitted effect of over 60% in size
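Inhibition is scored as reduced AlphaScreen emission. The BAZ2B/b-H3(5-23)K14Ac complex (50 nM each) in PBS pH 7.4, 0.01% Tween-20 meets compound (up to 110 uM) for 30 min at RT before bead addition.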
JMJD2A Tudor – JMJD2A Tudor domain (human) inhibition; O75164; AlphaScreen JMJD2A-Tudor / H3K4me3 peptide binding; Potency, µM (highest dose often 114 µM), hits mostly inhibitors; 390,000 compounds, 4.4% hits; also: nearly all actives have a fitted effect of over 50% in size
Target sequence (O75164 whole entry, looked up, the tested form may be a part): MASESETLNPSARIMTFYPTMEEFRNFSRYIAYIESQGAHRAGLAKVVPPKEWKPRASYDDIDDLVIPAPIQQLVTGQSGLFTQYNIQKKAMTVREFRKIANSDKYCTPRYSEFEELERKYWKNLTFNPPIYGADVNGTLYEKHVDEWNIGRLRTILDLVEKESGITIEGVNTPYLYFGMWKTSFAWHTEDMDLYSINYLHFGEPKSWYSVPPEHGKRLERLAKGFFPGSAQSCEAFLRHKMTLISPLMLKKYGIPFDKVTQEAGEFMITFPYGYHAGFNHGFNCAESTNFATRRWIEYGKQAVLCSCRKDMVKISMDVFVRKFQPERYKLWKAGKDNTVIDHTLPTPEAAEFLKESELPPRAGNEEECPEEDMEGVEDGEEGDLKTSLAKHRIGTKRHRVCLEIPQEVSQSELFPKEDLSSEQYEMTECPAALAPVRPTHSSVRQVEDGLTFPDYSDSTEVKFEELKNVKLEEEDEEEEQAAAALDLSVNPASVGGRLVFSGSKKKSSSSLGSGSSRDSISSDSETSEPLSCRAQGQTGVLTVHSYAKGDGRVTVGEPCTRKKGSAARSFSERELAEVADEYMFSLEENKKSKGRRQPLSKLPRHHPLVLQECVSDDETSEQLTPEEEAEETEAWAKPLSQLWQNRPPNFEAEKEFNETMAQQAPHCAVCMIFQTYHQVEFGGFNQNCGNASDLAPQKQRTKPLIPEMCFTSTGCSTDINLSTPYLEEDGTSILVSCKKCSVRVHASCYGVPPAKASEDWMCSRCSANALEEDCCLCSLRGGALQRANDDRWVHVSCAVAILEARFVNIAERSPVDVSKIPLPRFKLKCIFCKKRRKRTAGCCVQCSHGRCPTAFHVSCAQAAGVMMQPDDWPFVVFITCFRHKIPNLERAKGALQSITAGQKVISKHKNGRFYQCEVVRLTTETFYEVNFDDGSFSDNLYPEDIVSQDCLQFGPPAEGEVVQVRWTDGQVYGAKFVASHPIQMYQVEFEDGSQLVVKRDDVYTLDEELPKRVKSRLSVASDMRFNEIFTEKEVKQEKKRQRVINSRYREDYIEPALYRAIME
A number is an active result; i = inactive; ? = inconclusive; nt = no result given; [ ] = dose if it differs, or a comment. Calls follow the shape of the dose curve; as a rule, active = well fitted curve in the direction sought with a large enough effect; inconclusive = small, poorly fitted or top-dose-only effect, or another doubt; inactive = no such curve, though single readings can be large; an effect the other way counts as inactive or inconclusive.

SMILES | G9a inh | HP1b chromo inh | Sfp inh | L3MBTL1 block | BAZ2B inh | JMJD2A Tudor
COc1ccc(-c2nc(CS(=O)CC(=O)NCCc3ccccc3)c(C)o2)cc1OC (stereo unspecified) | ? | i | nt | nt | i | i
CN(CC(O)CN)CC(O)CN1CCCCC1 (stereo unspecified) | 3.55µM | i | i | nt | i | i
O=C(O)COc1ccc(/C=C/C(=O)c2ccc3ccccc3c2)cc1 | i | i | i | nt | i | i
CSCCC(NS(=O)(=O)c1ccc(C)cc1)C(=O)NCC(C)(C)N1CCOCC1 (stereo unspecified) | i[12.7 µM] | i | nt | i | i | i
CCOc1ccc(N2Cc3ccccc3C2)cc1 | 2.5µM | i | i | i | nt | i
CCCN(CCC)C(=O)[C@@H](CCC(=O)O)NC(=O)c1ccccc1 | i[12.7 µM] | nt | ? | nt | nt | nt
CCOc1ccc(-n2cc(-c3ccccc3)c3c(N4CCOCC4)ncnc32)cc1 | ? | i | i | i | 25.1µM | i
COC(=O)c1ccc(CNC(=O)Cn2nnnc2CN(C)C(C)C)cc1 | nt | i | i | i | i | i
CCCCOc1ccc(C(=O)NCCc2csc3nc(-c4ccccc4F)nn23)cc1 | i | i | nt | nt | i | i
COc1cc(C(=O)NC(=S)Nc2ccc3c(c2)C(=O)N(C)C3=O)cc(OC)c1OC | 44.7µM | i | i | i | i | ?
Cc1ccc(S(=O)(=O)N2CCCCC2)cc1C(=O)NCCCN1CCOCC1 | i | i | i | nt | i | i
COc1cc(/C=N/Nc2ccccc2)ccc1O | 14µM | i | i | nt | i | i
O=C1C=CC(=O)N1c1ccc2c(c1)Cc1cc(F)ccc1-2 | nt | i | nt | nt | nt | i
O=C1C(=Cc2cccn2-c2ccccc2)C(=O)c2ccccc21 | 3.5µM | i | ? | i | ? | i
Cn1nccc1/C=C(/C#N)S(=O)(=O)c1ccccc1 | i | i | i | i | i | 40µM
CC(=O)Nc1ccc(NC(=O)C(C)OC(=O)c2cccc(S(=O)(=O)N3CCCCC3)c2)cc1 (stereo unspecified) | ? | i | i | nt | i | i
Cc1cc(C)c(C(=O)c2ccccc2)c(C)c1 | nt | i | nt | nt | nt | i
O=C(O)c1ccccc1-c1ccccc1C(=O)NCc1ccco1 | 50µM | i | i | i | i | i
CCOc1cc(CNc2ccc3c(c2)CCC3)ccc1OC | 45µM | nt | i | nt | ? | nt
COc1ccccc1/C=C/C=N/n1c(-c2n[nH]c3c2CCC3)n[nH]c1=S | 1.4µM | ? | 22µM | i | i | 35µM
O=c1c2ccccc2cnn1-c1ccc(Cl)cc1 | i | i | i | i | i | i
CN(C)NC(=S)NC(=O)C12CC3CC(CC(C3)C1)C2 | i | i | ? | i | ? | ?
COC(Cc1nnc(SC)n1-c1ccc(Cl)cc1)OC | i | i | i | i | i | i
CN(C)CCNC(=O)/C(=C/c1ccc(-c2ccc(Cl)cc2)o1)NC(=O)c1ccccc1 | ? | i | i | i | i | i
c1ccc(CNc2nc(-c3ccccn3)nc3ccccc23)cc1 | i[2.33 µM] | i | i | nt | ? | ?
SMILES | G9a inh | HP1b chromo inh | Sfp inh | L3MBTL1 block | BAZ2B inh | JMJD2A Tudor
CCCCC(=O)N/N=C/c1ccc(Sc2cccc3cccnc23)o1 | ? | i | 35.5µM | nt | i | i
Cc1sc(/N=C/c2c(O)ccc3ccccc23)c(C#N)c1C | 10µM | nt | i | nt | i | nt
Cc1ccc(-c2n[nH]c(=S)n2C)cc1 | 10µM | ? | i | i | i | 3.16µM
Cc1c(-c2nsc(NC(=O)c3ccc(Cl)cc3)n2)nnn1-c1ccc(C(C)C)cc1 | i | i | nt | nt | i | i
O=C(NNc1c2ccccc2nc2ccccc12)c1cccc(O)c1 | ? | ? | i | i | 35.5µM | 44.7µM
COc1ccc2nc(C)cc(N/N=C/c3ccc(F)cc3)c2c1 | ? | i | 45µM | i | i | i
O=C(N/N=C/c1cccc([N+](=O)[O-])c1O)c1cccs1 | 50.1µM | i | i | ? | 22.4µM | 50.1µM
Cc1ccc(C2=NOC(=O)/C2=C\c2ccccc2)cc1 | nt | i | nt | nt | nt | i
COc1cc2c(cc1OC)CN(c1nc(CN3CCOCC3)nc3sc4c(c13)CCCC4)CC2 | 45µM | ? | i | i | 45µM | 50µM
COc1ccc2nc(NC(=O)C3CC(=O)N(c4ccc5c(c4)OCCO5)C3)sc2c1 (stereo unspecified) | 40µM | i | nt | i | i | i
CN1CCN(C2=C(Cl)C(=O)N(C3CCCCC3)C2=O)CC1 | 40µM | i | i | i | i | i
Cc1ccc(/C=C/C(=O)Nc2cccc3ncccc23)o1 | ? | i | 20µM | i | i | ?
CC1Cn2c(nnc2-c2ccccc2O)S1 (stereo unspecified) | 8.91µM | i | i | i | ? | ?
Cn1c(=O)c2c(nc(NC3CCCC3)n2C)n(C)c1=O | i | i | i | nt | i | i
C=CCc1ccccc1OCC(O)CN1CCN(c2ccccc2OC)CC1 (stereo unspecified) | i | i | i | i | i | i
Cc1ccccc1NC(=O)c1sc2nc3n(c(=O)c2c1C)N=C(c1ccccc1)CS3 | i | i | nt | nt | ? | i
Cc1ccc(Nc2nc(NCc3ccco3)nc3nccnc23)cc1C | nt | i | nt | nt | nt | i
CCOc1ccc(N2CC(=O)N(c3ccc(OCC)cc3)CC2=O)cc1 | nt | i | i | i | i | i
c1ccc(N2CCN(Cc3ccnc4ccccc34)CC2)cc1 | 4.47µM | i | i | i | ? | 56.2µM
CCN(CC)C(=O)CSc1nc(-c2ccc(C)cc2)nc2c1Cc1c(CO)cnc(C)c1O2 | 14µM | i | nt | nt | 45µM | ?
Cc1cccc(NC2CNC(=O)NC2=O)c1 (stereo unspecified) | nt | i | nt | nt | nt | i
O=C/C(=C\Nc1ccccn1)c1nc2ccccc2o1 | i | i | i | i | 79µM | 40µM
Cc1noc(/C=C/c2ccco2)c1S(=O)(=O)N1CCC(C(=O)NC(C)c2ccccc2)CC1 (stereo unspecified) | ? | i | i | i | i | i
O=C(CN1C(=O)S/C(=C/c2cccn2-c2ccc(O)cc2)C1=O)N1CCCC1 | i | i | i | nt | i | i
O=c1cnc2cnc(Nc3ccccc3)nc2n1Cc1cccs1 | i[0.501 µM] | nt | i | nt | nt | nt
CCC(=O)NNc1nc2c(C)cccc2s1 | ? | i | 50µM | nt | nt | i
COc1ccc(CN2CCN(S(=O)(=O)c3ccc(C)cc3)CC2)cc1OC | nt | ? | nt | nt | nt | 50.1µM
CCc1ccccc1NNC(=O)c1cc(C)on1 | 3.2µM | i | i | i | i | i

High-throughput results as filed in PubChem.
